High-throughput results (PubChem)
AmpC inh no detg = blocks E. coli AmpC beta-lactamase in detergent-free assay; P00811; AmpC nitrocefin hydrolysis, absorbance 480 nm, 0.0001% Triton; Potency, µM (doses to about 57.1 µM), for the others: at the highest dose activity change, negative = inhibition, most hits filed as inhibitors; actives 0.52% (n = 330,000); AID 485341;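 further: plate controls were no compound for no effect and no enzyme for full effect; nearly all actives have a fitted effect of over 20% in size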
Target sequence (P00811 whole entry, looked up): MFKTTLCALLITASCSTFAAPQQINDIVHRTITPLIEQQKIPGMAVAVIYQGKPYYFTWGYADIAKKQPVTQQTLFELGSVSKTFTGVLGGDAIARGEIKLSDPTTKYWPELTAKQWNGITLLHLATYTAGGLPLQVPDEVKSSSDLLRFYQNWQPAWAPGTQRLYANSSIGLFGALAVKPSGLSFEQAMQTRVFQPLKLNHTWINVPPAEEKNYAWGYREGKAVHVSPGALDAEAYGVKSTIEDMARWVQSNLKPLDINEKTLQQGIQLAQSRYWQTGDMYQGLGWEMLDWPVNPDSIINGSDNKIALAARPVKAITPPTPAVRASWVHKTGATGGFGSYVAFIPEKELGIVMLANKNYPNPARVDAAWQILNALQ
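20 mM phosphate pH 7.0 + 0.01% (detergent screen) or 0.0001% Triton X-100; 5.3 nM AmpC reagent; cpd preinc 15 min RT; nitrocefin (800 uM stock) to start; A480 q20 s × 4 min; Activity was normalised to no-enzyme and no-compound control wells.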
AmpC detergent = AmpC beta-lactamase inhibition with detergent present; P00811; AmpC hydrolysis of nitrocefin, absorbance 480 nm, 0.01% Triton; Potency, µM (top dose mostly 114 µM), for inactives: at the highest dose activity change, negative = inhibition, hits mostly inhibitors; actives 0.041% (n = 370,000); AID 485294;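 further: 0% = no-compound wells and -100% = no-enzyme wells; nearly all actives have a fitted effect of over 25% in size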
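20 mM phosphate pH 7.0 + 0.01% (detergent screen) or 0.0001% Triton X-100; 5.3 nM AmpC reagent; cpd preinc 15 min RT; nitrocefin (800 uM stock) to start; A480 q20 s × 4 min; Activity was normalised to no-enzyme and no-compound control wells.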
Giardia FBPA inh-1 = inhibitors of Giardia lamblia fructose-1,6-bisphosphate aldolase | A8B2U2 | purified Giardia FBPA | Potency, µM (series often up to 59.6 µM), without a hit: at the highest dose activity, negative = inhibition, actives largely listed as inhibitors | actives 0.71% (n = 290,000) | AID 2451; further: nearly all actives have a fitted effect of over 55% in size
Target sequence (A8B2U2 whole entry, looked up): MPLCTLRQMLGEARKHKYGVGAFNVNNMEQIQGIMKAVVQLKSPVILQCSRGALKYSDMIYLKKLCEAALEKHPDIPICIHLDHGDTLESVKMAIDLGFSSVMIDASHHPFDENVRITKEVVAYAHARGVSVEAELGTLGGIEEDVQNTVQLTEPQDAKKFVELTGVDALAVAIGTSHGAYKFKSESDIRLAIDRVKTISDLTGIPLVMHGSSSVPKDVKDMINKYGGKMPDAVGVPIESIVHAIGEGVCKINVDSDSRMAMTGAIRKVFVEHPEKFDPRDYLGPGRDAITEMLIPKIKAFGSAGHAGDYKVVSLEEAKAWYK
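40 nM FBPA preincubated 10 min at RT with compound (up to 57.5 uM final), then substrate plus GAPDH/TPI/NAD/arsenate coupling and diaphorase/resazurin added. Fluorescence read after 20 min at RT, 525/598 nm.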
RE007 growth inh = less growth of the S. pombe RE007 Vpr strain; S. pombe RE007 Vpr strain, BacTiter-Glo ATP luminescence, 24 h; Potency, µM (doses to about 92.2 µM), without a hit: top-dose activity change, negative = less growth, actives largely listed as inhibitors; actives 0.21% (n = 360,000); AID 651644; active means well fitted falling curve with a large enough effect; inconclusive means small, poorly fitted or top-dose-only effect; inactive means no such curve, though single readings can be large or run the other way; further: nearly all actives have a fitted effect of over 50% in size
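Fission yeast RE007 carrying one integrated HIV-1 vpr copy, seeded at OD 0.01 in PMG+AL medium with 23 nL pinned compound. Grown 24 h at 30 degrees; viability read by BacTiter-Glo luminescence after 5 min.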
Sm TGR inh = blocks Schistosoma mansoni thioredoxin glutathione reductase; Q962Y6; purified TGR, DTNB reduction, TNB absorbance 405 nm; Potency, µM (titrated, usually from 114 µM), without a hit: at the top dose activity change, negative = inhibition, most hits filed as inhibitors; actives 3% (n = 360,000); AID 485364; further: nearly all actives have a fitted effect of over 60% in size
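TGR 20 nM + NADPH 100 uM (dispensed conc.), cpd preinc 15 min RT; start with NADPH (500 uM addition) then DTNB (15 mM addition). Kinetic TNB absorbance, 405 nm filter. Four-parameter Hill fit across titration.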
Giardia growth = Giardia lamblia growth inhibition; Giardia lamblia trophozoite growth inhibition; shares compounds with Giardia FBPA inh-1; Potency, µM (top dose mostly 57.5 µM), for inactives: top-dose activity change, negative = inhibition, actives largely listed as inhibitors; actives 5% (n = 1,500);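 further: trophozoites exposed to compound for 48 h at 37 °C; nearly all actives have a fitted effect of over 70% in size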
Mammal cell tox = counter-screen for Giardia aldolase inhibitors: mammalian cell toxicity; shares compounds with Giardia FBPA inh-1; mammalian cell viability counter-screen, qHTS; Potency, µM (series often up to 57.5 µM), without a hit: at the top dose viability change, negative = toxicity, most hits filed as inhibitors; actives 4% (n = 1,500);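 further: Chinese hamster ovary cells used as mammalian cytotoxicity surrogate; viability measured as cellular ATP by luminescence; compound exposure lasted 48 h before reading; nearly all actives have a fitted effect of over 60% in size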
Giardia FBPA inh-2 = confirmation of Giardia fructose-bisphosphate aldolase inhibitors; purified Giardia aldolase enzyme activity, qHTS; Potency, µM (doses to about 57.5 µM), inactives show top-dose activity change, negative = inhibition, actives largely listed as inhibitors; actives 5% (n = 1,500); shares compounds with Giardia FBPA inh-1; further: nearly all actives have a fitted effect of over 45% in size
Rabbit aldolase = rabbit FBP aldolase inhibition by Giardia aldolase hits; shares compounds with Giardia FBPA inh-1; Rabbit muscle FBPA enzyme inhibition, selectivity counter-screen; Potency, µM (series often up to 57.5 µM), for inactives: at the highest dose activity, negative = inhibition, most hits filed as inhibitors; actives 4% (n = 1,500); further: nearly all actives have a fitted effect of over 60% in size
GAPDH coupling = GAPDH inhibition flagged for Giardia aldolase hits; shares compounds with Giardia FBPA inh-1; AID 2795; Potency, µM (top dose mostly 57.5 µM), for inactives: at the top dose activity change, negative = inhibition, most hits filed as inhibitors; GAPDH coupling enzyme counterscreen, biochemical, qHTS; actives 6% (n = 1,500); further: nearly all actives have a fitted effect of over 55% in size
An asterisk follows results filed as active; ? = inconclusive; . = no result shown; [ ] = dose if it differs, or a comment. Shown are actives, neighbours in structure and some others; about 3.4% of the full set was active somewhere. Unless noted, the call rests on the fitted dose curve; in most records, active means well fitted curve in the direction sought with a large enough effect; inconclusive means small, poorly fitted or top-dose-only effect, or another doubt; inactive means no such curve, though single readings can be large; an effect the other way counts as inactive or inconclusive. Unless noted, on the % scale 0 is the no-effect control and ±100 the full control effect; potency means the concentration at half of the fitted maximal effect.

SMILES	AmpC inh no detg	AmpC detergent	Giardia FBPA inh-1	RE007 growth inh	Sm TGR inh	Giardia growth	Mammal cell tox	Giardia FBPA inh-2	Rabbit aldolase	GAPDH coupling
CC(C)C(=O)N1CCC2(CC1)Oc1ccc(F)cc1C(=O)C21CC(c2ccc(Cl)cc2)=NO1 (centres undefined)	134%	4%	-1%	-10%	-9%	.	.	.	.	.
Cc1c(-c2ccccc2)n[nH]c1C(=O)NN	-26%	-19%	1%	-10%	0%	.	.	.	.	.
CS(=O)(=O)Nc1ccc(C2=NN(C(=O)c3ccco3)C(c3ccco3)C2)cc1 (centres undefined)	-8%	-4%	.	36%	?	.	.	.	.	.
C/C(CCC(C)C)=N\NC(=S)NCc1ccccc1	-24%	-13%	16µM*	4%	6%	23%	16%	8%	9%	7%
O=C(c1ccco1)N1CCN(C(c2ccccc2Cl)c2nnnn2Cc2ccco2)CC1 (centres undefined)	33%	-14%	7%	3%	?	.	.	.	.	.
O=C(NC1CCS(=O)(=O)C1)/C(=C/c1ccco1)NC(=O)c1ccccc1 (centres undefined)	24%	-8%	3%	-10%	.	.	.	.	.	.
O=[N+]([O-])c1ccc(S(=O)(=O)N2CCN(Cc3ccco3)CC2)cc1	0%	-5%	.	-8%	-28%	.	.	-5%	-8%	5%
COc1ccc(C)cc1/C=C/C(=O)N1CCN(S(=O)(=O)c2cccs2)CC1	.	.	.	11%	.	.	.	.	.	.
COc1ccc(-c2csc(N(CCCN(C)C)C(=O)c3ccccc3F)n2)cc1	122%	?	28µM*	-17%	15%	-25%	-13%	3%	9%	8%
CC(=O)N(C)c1ccc(N=Nc2c(C)[nH]n(-c3ccccc3)c2=O)cc1	99%	-16%	4.5µM*	-9%	-2%	19%	0%	5%	5%	15%
CN(CCOc1ccccc1)CC(=O)Nc1ccc(Cl)cc1[N+](=O)[O-]	4%	-8%	22µM*	1%	-4%	?	3%	2%	-2%	13%
Cc1cc(C)nc(N/N=C/C2=C(O)CC(c3ccc(F)cc3)CC2=O)n1 (centres undefined)	-7%	5%	-21%	1%	0%	4%[38.3 µM]	?	9%	7%	1%
COc1ccc(N2CCN(C(=O)Cn3nnc(-c4ccc(N(C)C)cc4)n3)CC2)cc1	-19%	?	-1%	-3%	-18%	.	.	.	.	.
NNc1nc2c(-c3ccc(Cl)cc3)nnn2c2ccccc12	-33%	?	14µM*	-4%	0%	?	?	-14%	-19%	-13%
CCn1c(SCC(=O)OCc2ccccc2)nc2c1c(=O)n(C)c(=O)n2C	-8%	-14%	8%	11%	-1%	.	.	.	.	.
Cc1ccc(/C=C/C(=O)Nc2cc(=O)n(C)c(=O)n2C)o1	-16%	4%	?	-4%	7.9µM*	.	.	.	.	.
Cc1ccc(OCC(=O)NCCNC(=O)c2ccco2)cc1C	-1%	-13%	0%	-17%	-6%	.	.	.	.	.
CCOC(=O)c1c(O)c(O)c(C(=O)OCC)n1-c1ccccc1	-24%	3%	20µM*	-12%	40µM*	19%	-7%	-16%	-27%	-18%
CCOC(=O)c1sc(=S)n(-c2ccccc2)c1C	-16%	2%	5%	17%	-5%	.	.	.	.	.
Cc1cccc(N=C2NC(=O)/C(=C/C=C/c3ccco3)S2)c1	28µM*	-14%	-12%	-26%	40µM*	.	.	.	.	.
CCN(CC)S(=O)(=O)c1ccc2oc(SCc3ccc(F)cc3)nc2c1	0%	3%	-1%	63%	7%	.	.	.	.	.
Cc1nccn1CC1CCc2c(c3ccccc3n2C)C1=O (centres undefined)	-20%	-7%	20µM*	17%[18.4 µM]	17%	11%[10.4 µM]	-1%	5%	4%	16%
Cc1ccc(N2C(=O)C3C4C=CC(CNC(=S)N5CCN(c6ccccn6)CC5)(O4)C3C2=O)cc1 (centres undefined)	-2%	0%	-6%	4µM*	2.8µM*	.	.	.	.	.
CC1C(=O)Nc2ccc(S(=O)(=O)N3CCCCC3)cc2NC1=O (centres undefined)	.	-1%	.	.	-6%	.	.	.	.	.
CC(C)OC(=O)Nc1ccc2c(c1)N(C(=O)N1CCN(C)CC1)c1ccccc1CC2	127%	4%	16µM*	-25%	1%	8.9µM*	1.8µM*	2%	9%	6%
CCN(CC)C(=O)c1sc2nc(-c3cccs3)cc(-c3ccc(Cl)cc3)c2c1N	-34%	2%	3%	2%	10%	.	.	.	.	.
COc1cc(Br)c(CN2CCCN(C)CC2)cc1OC	1%	?	13µM*	5%	-17%	15%	10%	0%	7%	11%
Clc1cccc(CON/C=N/c2ncnc3sccc23)c1	-27%	-1%	0%	?	0%	.	.	.	.	.
